Source: PubChem BioAssay
JMJD2A Tudor inh: JMJD2A Tudor domain (human) inhibition. AlphaScreen JMJD2A-Tudor / H3K4me3 peptide binding. actives 4.4% (n = 390,000). Potency, µM (doses to about 114 µM), for the others: at the highest dose activity change, negative = inhibition, actives largely listed as inhibitors; note: % is set by controls: 0 for no effect and ±100 for the full control effect; nearly all actives have a fitted effect of over 50% in size
BAZ2B inh: inhibitors of human BAZ2B bromodomain; Q9UIF8; AlphaScreen BAZ2B-H3K14Ac peptide displacement; Potency, µM (top dose mostly 114 µM), inactives show at the top dose activity change, negative = inhibition, hits mostly inhibitors; actives 4.4% (n = 360,000); note: % is set by controls: 0 for no effect and ±100 for the full control effect; nearly all actives have a fitted effect of over 60% in size
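AlphaScreen luminescence quantifies BAZ2B engagement of H3K14Ac peptide; the protein and biotinylated peptide are both at 50 nM final, buffer PBS pH 7.4 with 0.01% Tween-20, all steps at room temperature.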
HP1b chromo inh: inhibitors of HP1-beta chromodomain binding to methylated histone tails. actives 0.56% (n = 390,000). P83916. AlphaScreen HP1-beta / biotin-H3K9me3 peptide binding. Potency, µM (highest dose often 114 µM), without a hit: top-dose activity change, negative = inhibition, hits mostly inhibitors; note: nearly all actives have a fitted effect of over 70% in size
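Compound inhibition of the preformed complex between 50 nM HP1-beta and 50 nM biotinylated H3K9me3 peptide was read by AlphaScreen. Buffer was PBS pH 7.4 with 0.01% Tween-20. Incubations ran 30 min at room temperature, with 10 ug/mL donor/acceptor beads.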
G9a block: blocks human histone lysine methyltransferase G9a; AID 504332; Potency, µM (titrated, usually from 102 µM), without a hit: at the highest dose activity, negative = inhibition, most hits filed as inhibitors; Q96KQ7; actives 8.8% (n = 350,000); G9a H3K9 monomethylation, AlphaScreen, 2 h; note: % is set by controls: 0 for no effect and ±100 for the full control effect; nearly all actives have a fitted effect of over 75% in size
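Enzyme 20 nM + cpd, 15 min RT; add b-H3K9 pep 500 nM / SAM 20 uM; 2 h RT; anti-H3K9me1 Ab 0.5 ug/mL + SA donor / anti-rabbit acceptor beads 20 ug/mL each, 10 min; AlphaScreen read.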
L3MBTL1 block: L3MBTL1 (human) inhibition; Q9Y468; AlphaScreen L3MBTL1–H3K9me1 peptide binding; Potency, µM (highest dose often 57.1 µM), without a hit: top-dose activity, negative = inhibition, hits mostly inhibitors; actives 0.66% (n = 230,000); note: % is set by controls: 0 for no effect and ±100 for the full control effect; nearly all actives have a fitted effect of over 60% in size
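Displacement of a biotinylated histone H3(1-15) peptide monomethylated at Lys9 (75 nM) from L3MBTL1 (50 nM) was measured by AlphaScreen after a 30 min room-temperature compound incubation; cefsulodin titration served as intraplate control.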
Starred values were filed as active, the others as inactive; ? = inconclusive; · = not tested or not shown; ! = not active in a repeat; [ ] = dose if it differs, or a comment. A selection: hits, their analogues and other compounds. The true share with any hit is near 11%. Calls come from the whole dose curve; as a rule, active = well fitted inhibition curve with a large enough effect; inconclusive = small, poorly fitted or top-dose-only effect; inactive = no such curve, though single readings can be large or run the other way. Potency is the fitted concentration of half-maximal effect.

SMILES	JMJD2A Tudor inh	BAZ2B inh	HP1b chromo inh	G9a block	L3MBTL1 block
O=C(c1ccc([N+](=O)[O-])cc1)N1CCOCC1	-6%	·	2%	·	·
c1ccc(Nc2nc(N3CCOCC3)nc(N3CCOCC3)n2)cc1	-13%	11%	11%	?	3%
Cc1ccc(C(C)C)c(OCCNCCc2ccccc2)c1	25µM*	?	?	·	-10%
CCc1ccc(NC(=O)Cn2ncc3c(C)n(Cc4cccc(Cl)c4)c(C)c3c2=O)cc1	-8%	79µM*	22%	-5%[59 µM]	·
COc1cc(C(=O)O)c([N+](=O)[O-])c(OC)c1OC	-12%	-21%	42%	4%	7%
COc1cc(OC)cc(C(=O)Nc2ccc3c(c2)N(C2CCCC2)C(=O)c2ccccc2S3)c1	-15%	-6%	19%	0%[59 µM]	·
NC(C(=O)O)C(O)c1ccc(O)c(O)c1 (centres undefined)	·	·	·	1.1µM*	·
O=C(CSc1ccc(-c2ccccn2)nn1)NCc1ccc(Cl)cc1	?	14µM*	26%	-1%	·
O=C(Nc1cccc(Cl)c1)N1CCSc2ccccc21	-12%	-15%	19%	4%[59 µM]	·
COc1ccccc1C1=Nn2c(COc3ccccc3)nnc2SC1	·	?	·	3.2µM*	-10%
O=C(O)CCCn1c(O)c(C=C2N=c3ccccc3=N2)sc1=S	-34%	?	23%	-107%[59 µM]	·
O=c1/c(=C/c2cn(-c3ccccc3)nc2-c2ccc(F)cc2)sc2nc3ccccc3n12	·	2%	·	-1%[59 µM]	0%
CC(=O)c1ccc(-n2c(CCC(=O)O)ccc2-c2ccc(Br)cc2)cc1	?	?	-8%	40µM*	·
COC(=O)C/C(C)=N/Nc1ccc(S(=O)(=O)N2CCCC2)cc1[N+](=O)[O-]	-32%	?	-1%	45µM*	-11%
CC(=O)Nc1ccc(S(=O)(=O)N2CCCc3ccccc32)cc1	-16%	1%	22%	0%[12.7 µM]	0%
Cc1cc(NC(=O)CSc2sc3c(O)cc(=O)[nH]c3c2C#N)ccc1Br	-19%	79µM*	7%	35µM*	·
COc1ccc(OC)c(CNC(=O)c2nn(-c3ccc(OC)c(Cl)c3)c(=O)c3c2c2ccccc2n3C)c1	-19%	·	67%	20%[59 µM]	·
Cc1cc(-c2c(C)[nH]n(-c3ccc(Cl)cc3)c2=O)n[nH]1	?	28µM*	8%	1%	-28%
Cc1ccc2c(CC(=O)Nc3cc(C(F)(F)F)ccc3Cl)coc2c1C	?	-8%	26%	-1%[59 µM]	·
Cc1ccc(Cc2nc3ccccc3[nH]2)cc1	-7%	-5%	13%	23%	·
COc1ccc(NC(=O)C/C(C)=N/NC(=O)C(=O)NC2CCCCC2)c(OC)c1	-5%	-14%	39%	16µM*	·
Cc1ccc(/C=N/n2c(-c3cccs3)n[nH]c2=S)cc1	50µM*	-26%	5%	0.45µM*	-4%
COc1ccccc1N1CCN(/N=C\c2ccccc2)CC1	-34%	?	-11%	-13%[0.501 µM]	12%[2.29 µM]
COc1ccc(/C=N/n2cncn2)cc1Cn1nc(C)c([N+](=O)[O-])c1C	0%	0%	13%	·	10%
CC(C)c1nn2c(=O)cc(COC(=O)c3cccc(NC(=O)c4ccccc4F)c3)nc2s1	-4%	-7%	22%	25%[59 µM]	·
SMILES	JMJD2A Tudor inh	BAZ2B inh	HP1b chromo inh	G9a block	L3MBTL1 block
CCc1ccc(NC(=O)C(C)OC(=O)CCN2C(=O)C3CC=CCC3C2=O)cc1 (centres undefined)	-13%	·	5%	·	·
O=C(NC(=S)NCc1ccncc1)c1ccccc1	-10%	-4%	22%	·	4%
C/C(=N\Nc1ccccc1)c1cccc(N)c1	?	?	?	8.9µM*	-5%
Nc1nc2ccccc2n1CCOc1ccc(Br)cc1	-11%	?	31%	·	·
Cc1ccccc1OCCCCCNCCO	-14%	15%	66%	-9%[59 µM]	·
COc1cc(C2SCCS2)cc(Br)c1Oc1ncccc1[N+](=O)[O-]	?	?	?	10µM*	-2%
Cc1cc2oc(C(=O)N(Cc3ccc(N(C)C)cc3)CC3CCCO3)c(C)c2cc1C (centres undefined)	13µM*!	14µM*	?	14µM*	·
CC(C)Oc1ccc(C(=O)Nc2ccccc2N2CCCC2)cc1	-5%[11.4 µM]	?	?	45µM*	·
COc1cc(C(=O)N(Cc2ccc(N(C)C)cc2)CC2CCCO2)cc(OC)c1OC (centres undefined)	-30%	79µM*	5%	?	·
Cc1cc2nc3n(c2cc1C)CCCN3	-18%	-2%	21%	10%	-4%
COc1ccccc1/C=C/C=N/n1c(-c2cc(-c3ccccc3)n[nH]2)n[nH]c1=S	?	-16%	14%	?	-7%
C=CCOC(=O)C1=C(C)N=c2s/c(=C3\C(=O)N(CC(=O)O)c4ccccc43)c(=O)n2C1c1ccc(OC)cc1 (centres undefined)	?	?	-19%	8.9µM*	-21%
O=C(N/N=C/c1sc(N2CCCCC2)nc1-c1cccs1)C1CC1	?	13%	20%	25µM*	12%
CC1CCC(NC(=O)CN2C(=O)C3CCCN3c3ncc(Cl)cc32)CC1 (centres undefined)	·	6%	·	?	5%
CC1(C)CC(=O)C2=C(C1)OC(N)=C(C#N)C2C#Cc1ccccc1 (centres undefined)	-25%	?	42%	14µM*	-6%
O=C(CCn1ccc2ccccc21)Nc1ccc(N2CCOCC2)cc1	-27%[57.1 µM]	-9%	-10%	50µM*	-12%
COc1ccc(CC(=O)n2[nH]c(=O)c3ccccc3c2=O)cc1OC	7%	0%	43%	·	10%
CCOC(=O)c1cn2nc(Oc3ccc(C#N)cc3)ccc2n1	-2%	-3%	23%	14%[59 µM]	-2%
CCCCn1c(N)c(N(CCOC)C(=O)c2cc3c(s2)CCC(C)C3)c(=O)[nH]c1=O (centres undefined)	-6%	9%	28%	35µM*	-11%
CC(=NNC(=S)N1CC2CCC(CC2)C1)c1cnccn1	11µM*	·	?	·	·
CSc1ccc(CN2CCC(CO)(Cc3ccc(Cl)cc3)CC2)cc1	-29%	-15%	7%	-2%[0.501 µM]	-2%
O=C(c1ccco1)N(Cc1ccc(Cl)cc1)C1CCS(=O)(=O)C1 (centres undefined)	-7%	-6%	31%	·	·
N#C/C(=C\c1ccc(-c2ccc([N+](=O)[O-])cc2Br)o1)C(=O)N1CCN(c2ccccc2)CC1	?	?	-16%	4µM*	-16%
CSc1nnc(-c2ccccc2)o1	2%	·	23%	21%[59 µM]	6%
